Screening results from PubChem.
Rows were chosen to be rich in hits. Some 19% of all compounds tested hit in one or more screens of this group.
DT40 TDP1 CPT = qHTS for Inhibitors of human tyrosyl-DNA phosphodiesterase 1 (TDP1): qHTS in cells in presence of CPT; chicken DT40 Tdp1-/-;hTDP1 cells + 20 nM CPT, ATP luminescence, 48 h; Potency, µM (highest dose often 46.2 µM), for the others: at the highest dose activity change, negative = growth inhibition, most hits filed as inhibitors; 420,000 compounds, 12% hits; also: potency is read from the fitted curve at half-maximal effect; nearly all actives have a fitted effect of over 55% in size
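Cell growth measured by CellTiter-Glo luminescence after a minimum 48 h, 37 C compound exposure with 20 nM CPT in Tdp1-knockout DT40 cells stably expressing hTDP1, seeded 400/well; qHTS titration format.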
HT1080-NT tox = qHTS for induction of synthetic lethality in tumor cells producing 2HG: qHTS for the HT-1080-NT fibrosarcoma cell line; Potency, µM (top dose mostly 46.1 µM), for inactives: at the highest dose activity, negative = less viability, actives largely listed as cytotoxic; 360,000 compounds, 1.6% hits; HT-1080-NT fibrosarcoma viability, CellTiter-Glo ATP luminescence, 48 h; AID 686970, 2013;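 also: NT is the 2HG producing partner of a matched IDH1 knockdown line; potency is read from the fitted curve at half-maximal effect; 0% = DMSO-treated cells and -100% = media-only wells without cells; nearly all actives have a fitted effect of over 55% in size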
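A 48-hour cytotoxicity screen used HT-1080-NT cells plated 2 hours before compound delivery. ATP-based CellTiter-Glo luminescence measured viability, normalized to DMSO and no-cell controls.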
IL1B secr inh = qHTS for Inhibitors of Inflammasome Signaling: IL-1-beta AlphaLISA Primary Screen; activity change, % at 57.5 µM; 360,000 compounds, 4.7% hits; THP-1 LPS/ATP IL-1B secretion, AlphaLISA, 16 h; stronger effect = lower value; in the data active = activity change below about -50%; inconclusive = mostly about -30% to -49%
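Secreted IL-1B measured by AlphaLISA bead assay after 16 h compound exposure of THP-1 cells; compounds (final up to 57.5 uM) added 1 h before LPS (250 ng/mL) and ATP (1.25 mM) stimulation; lower signal means less secretion.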
HT1080 IDH1KD tx = qHTS for induction of synthetic lethality in tumor cells producing 2HG: qHTS for the HT-1080-IDH1KD cell line | HT-1080 IDH1 knockdown viability, ATP luminescence, 48 h | AID 686971, 2013 | Potency, µM (series often up to 46.1 µM), inactives show at the highest dose activity, negative = toxicity, hits mostly cytotoxic | 360,000 compounds, 2% hits;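 also: potency is read from the fitted curve at half-maximal effect; 0% = DMSO wells and -100% = cell-free medium wells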
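Viability of IDH1-knockdown HT-1080 fibrosarcoma cells was assessed by CellTiter-Glo after 48 h at 37 °C with titrated compound; concentration-effect curves were classified by fit quality and response size.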
TDP1 cell noCPT = qHTS for Inhibitors of human tyrosyl-DNA phosphodiesterase 1 (TDP1): qHTS in cells in absence of CPT | DT40 Tdp1-/- hTDP1 cells, no CPT, ATP luminescence, 48 h | Potency, µM (titrated, usually from 46.2 µM), for the others: at the top dose activity change, negative = growth inhibition, most hits filed as inhibitors | 420,000 compounds, 15% hits; also: potency is read from the fitted curve at half-maximal effect; nearly all actives have a fitted effect of over 55% in size
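Readout: luminescence from CellTiter-Glo after 30 min in the dark at RT. Cells: DT40 Tdp1-/- with stable hTDP1, 400/well. Exposure: compounds alone, ≥48 hr, 37 °C.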
The depositor's hits bear a star; i = inactive; ? = inconclusive; nt = no result given; [ ] = remark or other dose. Unless noted, calls follow the shape of the dose curve; as a rule, active = well fitted curve in the direction sought with a large enough effect; inconclusive = small, poorly fitted or top-dose-only effect, or another doubt; inactive = no such curve, though single readings can be large; an effect the other way counts as inactive or inconclusive. Unless noted, % is scaled to controls: 0 for no effect and ±100 for the full control effect.

SMILES	DT40 TDP1 CPT	HT1080-NT tox	IL1B secr inh	HT1080 IDH1KD tx	TDP1 cell noCPT
Cc1cc(F)ccc1S(=O)(=O)NCC(c1cccnc1)N1CCc2ccccc21 (centres undefined)	?	0.6%	-6.5	1.7%	16.4µM*
CCOC(=O)c1c(C)n(-c2ccc(C)cc2)c2ccc(OCC(O)CN3CCN(C)CC3)cc12 (centres undefined)	-88.2%	20.6µM*	-57.6*	18.4µM*	?
COc1cc(C(=O)N2CCCCC2c2cc(C(=O)NCc3cccnc3)no2)cc(OC)c1C (centres undefined)	-26.3%	4.7%	-2.5	24.2%	?
Cc1ccc(S(=O)(=O)c2nc(Nc3ccccc3C#N)sc2Cl)cc1	?	-1.7%	9.2	2.4%	2.59µM*
O=C(CN1CC[n+]2c(-c3ccccc3)csc21)c1ccc(Br)cc1	2.91µM*	20.6µM*	-54.1*	-0.3%	2.06µM*
COc1cc2c(cc1OC)C(C)N(S(=O)(=O)c1ccc(C)cc1)CC2 (centres undefined)	-18.8%	-3.2%	7.8	1.6%	?
Cc1ccc(NC(=O)Nc2cccs2)c(C)c1	14.6µM*	nt	nt	nt	?
CS(=O)(=O)c1ccc2nc(NC(=O)c3cccc([N+](=O)[O-])c3)sc2c1	-14.1%	-0.7%	-2.4	1.7%	18.4µM*
O=C(NCCCN1CCN(c2ccccc2)CC1)c1nnc(Cc2ccc(F)cc2)o1	?	nt	nt	nt	25.9µM*
CCOc1ccc2c(c1)c(=O)c(C(=O)c1ccccc1)cn2Cc1ccccc1F	?	nt	nt	nt	20.6µM*
CO/N=C\CC(=O)Nc1ccc(Oc2ccccc2)cc1	1.46µM*	?	81.3	?	1.3µM*
Cc1cc(C)cc(NS(=O)(=O)c2ccc3c(c2)c(=O)n(C)c(=O)n3C)c1	1.84µM*	6.31µM*	-67.5*	3.16µM*	2.06µM*
CC1(C)CC(=O)CC(=Nc2ccc(C(=O)O)cc2)C1	9.2%	28.2%	7.7	12.3%	12.9%
COc1ccc(S(=O)(=O)N2CCOCC2)cc1NC(=O)CN1CCC(Cc2ccccc2)CC1	16.4µM*	-14.8%	i	-20.1%	16.4µM*
CCCn1nc(C(=O)Nc2cc(OCC)c(N3CCOCC3)cc2OCC)c2ccccc2c1=O	16.4µM*	1.6%[9.24 µM]	-16.5	0.9%	3.26µM*
COc1ccccc1C1CN(Cc2cccnc2)Cc2ccccc2O1 (centres undefined)	4.8%[9.04 µM]	nt	nt	nt	-18.7%
COc1ccc2c(C)c(C(=O)NCC(C)O)oc2c1OC (centres undefined)	12.5%	8.0%	-7.0	-0.9%	-1.7%
Cc1nn(Cc2ccc(C(=O)N3CCCC3)o2)c(C)c1[N+](=O)[O-]	-15.8%	-4.5%	45.3	0.6%	17.5%
Cc1cc(N2CCCC2)ccc1NC(=O)COc1cccc(C(F)(F)F)c1	8.2µM*	?	-16.4	?	4.61µM*
COc1ccc(OC)c(N(C(=O)c2ccco2)C(C(=O)NC2CCCC2)c2ccc(N3CCOCC3)cc2)c1 (centres undefined)	1.5%	10.2%	-12.4	5.6%	-27.1%
O=C(Cc1ccc(NC(=O)C2CCN(C(=O)C3CC3)CC2)cc1)Nc1ccc(C(=O)N2CCOCC2)cc1	11.3%	16.3%	-18.1	8.5%	-1.4%
Cc1ccc(CN2CCN(/N=C\C=C\c3ccccc3)CC2)cc1	13.8%	-1.4%	-29.4	18.4%	-7.6%
Fc1c(F)c(C(F)(F)F)c(F)c(F)c1N/N=C\c1cccs1	16.4µM*	?	-73.7*	2.6%[9.24 µM]	18.4µM*
COC(=O)c1c(C)oc2ccc(N(C(=O)Oc3ccccc3)S(=O)(=O)c3ccc(C(C)(C)C)cc3)cc12	3.66µM*	nt	nt	nt	1.46µM*
COc1cccc(NC(=O)Cn2c(CCC(=O)O)ccc2-c2ccc(C)cc2)c1	15.0%	0.8%	-4.1	-2.0%	-26.2%
SMILES	DT40 TDP1 CPT	HT1080-NT tox	IL1B secr inh	HT1080 IDH1KD tx	TDP1 cell noCPT
CCOC(=O)c1cc(-c2ccco2)nc2c1c(C)nn2CCC#N	?	1.5%	-28.9	7.7%	?
COc1ccc2c(c1)-c1c(ssc1=S)C(C)(C)N2C(=O)CSC1=NCCS1	?	-4.4%	-21.2	-21.7%	23.1µM*
c1cncc(-c2nc(NCCN3CCOCC3)c3ccccc3n2)c1	-6.7%	nt	nt	nt	?
CCOC(=O)c1[nH]nc2c1C(=O)N(Cc1ccccc1)C2=O	-19.9%	-7.9%	6.5	-0.5%	-14.6%
COc1ccc(-c2noc(N3CCC(C(=O)Nc4ccc(OC)c(OC)c4)CC3)n2)cc1	-2.2%	-0.2%	7.1	-5.5%	-13.4%
Cc1nn(-c2ccccc2)c2sc(C(=O)OC3CCOC3=O)cc12 (centres undefined)	6.1%	6.4%	15.4	6.4%	-17.3%
CN(C)c1ccc2c3c(ccc(N(C)C)c13)COC2	-7.8%	1.9%	37.5	2.0%	8.6%
CC(=O)Nc1ccc(NC(=O)C2CCN(C(=O)NC3CCCCC3)CC2)cc1	3.7%	0.8%	-8.0	10.8%	13.0%
CCn1nnc(NC(=O)c2cccc(-c3cc4ccccc4oc3=O)c2)n1	-12.6%	-0.6%	-3.7	-0.7%	?
CSc1nc(NCC(C)C)c2c3c(sc2n1)CN(C)CC3	20.6µM*	-30.4%	3.4	?	?
CC(OC(=O)c1cc(S(=O)(=O)N(C)C)ccc1N1CCCC1)C(=O)NCc1ccccc1 (centres undefined)	5.9%	3.9%	12.5	7.0%	-35.5%
Cc1ccc(S(=O)(=O)N2CCN(CC(=O)N3CCCC3)CC2)c(C)c1	2.1%	13.5%	-29.1	-1.3%	-6.2%
O=c1[nH]c2cc3c(cc2cc1CN(CCc1ccccc1)C(=S)NCCCN1CCOCC1)OCCO3	?	9.6%	-10.6	9.9%	20.6µM*
CN(C)S(=O)(=O)c1cccc(C(=O)Nc2ccc(S(=O)(=O)N3CCCC3)cc2)c1	?	1.2%	25.1	2.0%	?
CCOc1ccc(NC(=S)NCc2ccco2)cc1	3.3%	7.2%	-3.1	10.7%	-1.7%
COc1ccccc1CN(CC(=O)NCc1ccc(F)cc1)C(=O)c1csnn1	-6.5%	-2.0%	-7.1	-1.8%	-24.1%
Cc1ccccc1C(=O)c1c[nH]c(C(=O)NCc2cccs2)c1	?	17.0%	?	11.6%	?
